Gli-Sufu antag – antagonists of Gli-Sufu signaling; Sufu-KO-LIGHT fibroblasts, Gli luciferase reporter luminescence; inhibition, % at 5 µM; 340,000 tested, 0.74% active;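 active means inhibition above about 55%, limit read from the data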;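 further: 0% = DMSO-treated cells and 100% = wells with medium but no cells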
SRC3 inh – inhibits human SRC3 coactivator. HEK293 GAL4-SRC3 luciferase reporter, luminescence. AID 588352. inhibition, % at 3.6 µM. 360,000 tested, 0.17% active;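 active means inhibition above a per-campaign cutoff, the mean of all compounds plus 3 SD, cut at about 60% in these data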;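 further: 0% = DMSO-treated cells and 100% = gossypol-treated cells at 36 µM; higher means less SRC3-driven luciferase light from the GAL4 reporter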
NR2F2 inh – blocks human COUP-TFII nuclear receptor; P24468; HEK293T NGFI-A luciferase reporter, luminescence; inhibition, % at 8.6 µM; 370,000 tested, 0.7% active; AID 686940;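 active means inhibition above a per-plate cutoff, mean inhibition of test wells between control levels plus 3 SD, cut at about 38% in these data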;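 further: cells cotransfected with COUP-TFII expression vector driving the NGFI-A reporter; 0% = median of COUP-TF2 test wells and 100% = reporter-only cells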
SRC1 inh – inhibits human SRC1 coactivator. Q15788. HEK293 GAL4-SRC1 luciferase reporter, luminescence. inhibition, % at 3.6 µM. 360,000 tested, 0.12% active. AID 588354;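 active means inhibition above the campaign mean plus 3 SD, with each screening campaign given its own cutoff, cut at about 60% in these data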;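 further: 0% = DMSO treated cells and 100% = gossypol at 36 µM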
Target sequence (Q15788 whole entry, looked up, the tested form may be a part): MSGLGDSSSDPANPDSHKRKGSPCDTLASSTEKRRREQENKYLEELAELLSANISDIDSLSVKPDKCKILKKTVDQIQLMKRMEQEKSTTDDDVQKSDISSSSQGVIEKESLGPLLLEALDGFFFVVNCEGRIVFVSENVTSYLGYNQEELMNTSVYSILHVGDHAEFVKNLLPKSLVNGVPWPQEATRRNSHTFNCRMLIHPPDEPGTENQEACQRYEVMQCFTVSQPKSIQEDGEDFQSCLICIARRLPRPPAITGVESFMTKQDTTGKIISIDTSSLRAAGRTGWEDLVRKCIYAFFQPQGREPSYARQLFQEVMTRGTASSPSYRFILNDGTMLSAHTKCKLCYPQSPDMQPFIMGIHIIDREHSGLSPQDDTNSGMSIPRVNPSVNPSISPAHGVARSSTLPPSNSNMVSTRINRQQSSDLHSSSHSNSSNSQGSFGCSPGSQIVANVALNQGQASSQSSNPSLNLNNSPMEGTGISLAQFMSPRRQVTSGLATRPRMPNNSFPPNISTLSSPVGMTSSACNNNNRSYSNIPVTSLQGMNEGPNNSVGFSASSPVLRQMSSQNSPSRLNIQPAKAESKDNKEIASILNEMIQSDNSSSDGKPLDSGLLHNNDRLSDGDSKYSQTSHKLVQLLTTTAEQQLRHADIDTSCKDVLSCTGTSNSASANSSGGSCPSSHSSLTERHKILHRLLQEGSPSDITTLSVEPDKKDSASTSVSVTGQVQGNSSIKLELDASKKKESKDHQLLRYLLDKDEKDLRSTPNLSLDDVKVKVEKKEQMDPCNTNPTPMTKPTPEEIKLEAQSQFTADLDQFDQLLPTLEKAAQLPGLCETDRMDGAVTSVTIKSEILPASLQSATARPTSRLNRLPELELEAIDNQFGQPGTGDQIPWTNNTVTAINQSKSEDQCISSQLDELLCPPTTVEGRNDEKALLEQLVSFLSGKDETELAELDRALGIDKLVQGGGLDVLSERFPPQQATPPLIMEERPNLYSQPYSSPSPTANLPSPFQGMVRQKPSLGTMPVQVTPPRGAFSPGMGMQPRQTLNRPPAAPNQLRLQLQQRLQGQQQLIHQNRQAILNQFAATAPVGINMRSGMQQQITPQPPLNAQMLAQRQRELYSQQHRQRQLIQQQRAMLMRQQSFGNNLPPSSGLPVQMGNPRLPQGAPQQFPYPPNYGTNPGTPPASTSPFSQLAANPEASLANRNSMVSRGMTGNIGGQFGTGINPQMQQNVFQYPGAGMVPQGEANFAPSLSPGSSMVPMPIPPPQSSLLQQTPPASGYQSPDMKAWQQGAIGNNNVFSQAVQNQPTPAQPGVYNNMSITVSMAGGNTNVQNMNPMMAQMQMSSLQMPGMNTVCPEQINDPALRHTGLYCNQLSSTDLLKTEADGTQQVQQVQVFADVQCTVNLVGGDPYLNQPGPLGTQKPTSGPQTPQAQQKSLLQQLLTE
NCOA2 inhibitor – inhibits human steroid receptor coactivator 2; Q15596; AID 651957; 370,000 tested, 0.17% active; inhibition, % at 9 µM; HEK293 GAL4-SRC2 luciferase reporter, luminescence;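 active means inhibition above the mean inhibition of all tested compounds plus 3 SD, set per campaign, cut at about 52% in these data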;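 further: 0% = DMSO treated cells and 100% = cells given Gossypol at 36 µM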
NR5A2 inv ag – inverse agonists of human LRH-1 (NR5A2); HEK293T StAR-luciferase reporter, LRH-1 transfected, 24 h; 360,000 tested, 0.13% active; inhibition, % at 3.6 µM;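 active means inhibition above the mean inhibition of all tested compounds plus 3 SD, cut at about 73% in these data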;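 further: 0% = DMSO wells and 100% = reporter-only cells lacking LRH-1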
Gal4-VP16 ctr – inhibits VP16 reporter, flagging COUP-TFII antagonist hits | shares compounds with NR2F2 inh | HEK293 Gal4-VP16 luciferase reporter, luminescence | inhibition, % at 8.5 µM | 2,500 tested, 25% active | AID 687007; in the data active means inhibition above about 13%
NR2F2 inh conf – COUP-TFII (NR2F2) inhibition, confirmation assay; AID 687008; inhibition, % at 8.5 µM; HEK293 NGFI-A luciferase reporter, luminescence; shares compounds with NR2F2 inh; 2,500 tested, 45% active;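 active means mean inhibition over three repeats above a set limit taken from the earlier primary screen, cut at about 38% in these data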;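 further: 100% = cells given the luciferase reporter alone without the COUP-TF2 vector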
An asterisk follows results filed as active; i = inactive; x = not tested or not shown. In the library only some 1.3% were active in any assay of this set; here they are far more common.

SMILES	Gli-Sufu antag	SRC3 inh	NR2F2 inh	SRC1 inh	NCOA2 inhibitor	NR5A2 inv ag	Gal4-VP16 ctr	NR2F2 inh conf
CNC(=O)COC(=O)COc1ccc2c(C)cc(=O)oc2c1	-7	0	-3	5	2	6	x	x
Cc1ccc(-n2ncc3c2CCCC3NC(=O)c2ocnc2C)cc1C (stereo not drawn)	59*	27	66*	21	18	35	6	61*
CCN1C(=O)CC(c2ccccc2)N(C2CCCC2)c2nc(Nc3ccc(C(=O)NC4CCN(C)CC4)cc3OC)ncc21 (stereo not drawn)	16	17	x	-7	x	-16	x	x
COc1ccccc1C(=O)NCCC(=O)Nc1nc2ccccc2[nH]1	-7	-18	-16	-8	-17	17	x	x
CCC(C)NC(=S)Nc1ccccc1 (stereo not drawn)	-19	4	12	-19	6	22	x	x
COC(=O)C1CN(Cc2ccc(OC)cc2)CCS(=O)(=O)N1Cc1ccc(OC)cc1 (stereo not drawn)	x	x	4	x	-4	x	x	x
C#CCN(C[C@@H]1[C@@H](OC(=O)NCc2ccccc2F)[C@@H](OC(=O)NCc2ccccc2F)Cn2c(=O)n(CCCCCC)c(=O)n21)S(=O)(=O)c1ccc(C)cc1	x	-7	1	-2	0	16	x	x
Cc1ccc2c(c1)C1CS(=O)(=O)N(Cc3ccccc3)CN1C2 (stereo not drawn)	x	x	-1	x	-16	x	x	x
CC[C@@H]1CCC[C@@H](O)[C@@H](C)C(=O)O[C@H](C)[C@@H](C)C/C=C(C)/C(OC)=C\C(=O)N(C)C([C@@H](C)CC)C(=O)N(C)[C@@H](C(C)C)C(=O)N(C)[C@@H](COC)C(=O)N2CCC[C@H]2C(=O)N(C)[C@@H](C(C)C)C(=O)N2CCC[C@H]2C(=O)O1 (stereo partly drawn)	x	84*	83*	78*	-7	98*	14*	82*
CCCCCCCCNC(=O)C1CSCCS(=O)(=O)N1Cc1ccc(F)cc1 (stereo not drawn)	x	x	6	x	5	x	x	x
CC(C)c1ccc(/C=C(\c2nc3ccccc3[nH]2)S(=O)(=O)c2ccccc2)cc1	-22	73*	40*	28	53*	57	31*	27
COc1ccc(OCC(=O)Nc2ccc(S(=O)(=O)N3CCOCC3)cc2)cc1	-2	10	6	1	-2	7	x	x
O=c1c2ccccc2cnn1-c1nc2ccccc2[nH]1	81*	65*	96*	70*	83*	41	53*	70*
CC1=CC(=O)C(C2CCCCC2)=C/C1=N\OS(=O)(=O)c1ccccc1	x	x	48*	x	x	x	-3	-13
COc1cccc(N2CCN(c3c4c(nc5ncnn35)CCC4)CC2)c1	24	-5	55*	-9	9	21	-7	12
O=C1/C(=C/c2ccccc2)CN(C(=O)CCN2CCOCC2)C/C1=C\c1ccccc1	6	13	57*	-45	13	53	35*	26
Cc1cc(C(=O)NC2CCCc3c2cnn3-c2cccc(C)c2C)n(C)n1 (stereo not drawn)	81*	20	67*	12	14	44	8	68*
OC[C@@H]1CN(Cc2ccc(-c3ccccc3)cc2)C[C@H](n2cnc3c(NCc4ccc(F)cc4)ncnc32)O1	x	7	75*	8	45	29	2	54*
COc1cc(NC(=O)CNC(c2ccccc2)c2ccccc2)cc(OC)c1OC	12	2	17	-6	9	-5	x	x
COc1ccc(-n2c(-c3ccc(Br)cc3)c[n+]3c2CCc2ccccc2-3)cc1	86*	47	38*	5	17	65	21*	31
C=C(C)CSc1nc2sc(C)c(C)c2c(=O)n1C	x	x	4	x	3	x	x	x
O=C(Nc1nc2c(Br)cccc2s1)c1ccc2c(c1)OCCO2	x	x	-26	x	x	x	x	x
Cc1cc(C(=O)COC(=O)c2ccco2)c(C)n1Cc1ccco1	-21	10	58*	17	9	-19	-39	34
COc1cccc(CN(C)C(=O)c2cc(COc3ccc(-n4cncn4)cc3)on2)c1	49	26	38*	14	14	-8	-4	-1
O=C(OC12CCCN(C1)/C(=C/c1ccccc1)C2)c1cccc(F)c1 (stereo not drawn)	x	x	-4	x	-6	x	x	x
SMILES	Gli-Sufu antag	SRC3 inh	NR2F2 inh	SRC1 inh	NCOA2 inhibitor	NR5A2 inv ag	Gal4-VP16 ctr	NR2F2 inh conf
O=C(COc1ccc(C(=O)c2ccc(F)cc2)cc1)Nc1cccc(S(=O)(=O)N2CCOCC2)c1	3	-5	48*	9	13	-1	-8	33
Nc1cccc(-c2cc3ccccc3oc2=O)c1	4	21	57*	16	46	9	8	7
COC(=O)c1ccc2nc(-c3cccc(Cl)c3)c(Cc3ccccc3C(F)(F)F)n2c1	x	x	-18	x	-35	x	x	x
CCc1cc(C(=O)NC2CCCc3c2cnn3-c2cccc(C)c2C)n(C)n1 (stereo not drawn)	83*	x	64*	x	12	x	9	66*
CC1(C)N=C(N)N=C(N)N1c1ccc(Oc2ccc(Cl)cc2)c(Cl)c1	65*	23	69*	23	14	37	16*	65*
CCOC(=O)CNC(=O)CSc1nnc(-c2cccs2)o1	x	x	-3	x	-1	x	x	x
CCCCN1C(C)=CC(=C2C(=O)c3ccccc3C2=O)C=C1C	-42	-70	-60	-128	-93	-110	x	x
Cc1ccc(NC(=O)c2ccc(OC(F)(F)F)cc2)cc1S(=O)(=O)N(C)C	4	13	55*	2	13	27	-9	35
Cc1cc(-c2ccccc2)cc(=O)[nH]1	3	2	5	-36	-21	25	x	x
Cc1ccc(NS(=O)(=O)c2cccc(C(=O)NC3CCN(Cc4ccccc4)CC3)c2)cc1	48	14	40*	8	15	19	3	20
COc1ccc(CCN(C)C(=O)c2cccc(S(=O)(=O)N3CCN(c4ccc(F)cc4)CC3)c2)cc1OC	32	18	59*	13	2	29	12	45*
CCn1c(COc2c(C)cccc2C)nnc1SCC(=O)N1CCN(c2ccccc2)CC1	-19	5	33	24	24	19	x	x
O=C(COC(=O)c1cnccn1)c1ccc2ccccc2c1	6	6	9	3	2	-9	x	x
CC1=CC2C3C(=O)N(c4ccccc4)C(=O)C3C1C(=O)C2(O)C(C)C (stereo not drawn)	x	x	17	x	-2	x	x	x
O=C(N/N=C\c1ccc([N+](=O)[O-])o1)C1COc2ccccc2O1 (stereo not drawn)	2	39	44*	30	62*	45	-5	25

From PubChem BioAssay
